Data taken from PubChem BioAssay AID504850 (National Center for Advancing Translational Sciences (NCATS), 2011).
The campaign covered roughly 2,300 compounds. About 1,200 (52%) were called active. Roughly 34% stayed inconclusive and do not appear here. So high a share suggests a set chosen from earlier hits. This is one part of the list. Unmarked numbers belong to inactive results. Calls follow the shape of the dose curve; as a rule, active = well fitted inhibition curve with a large enough effect; inconclusive = small, poorly fitted or top-dose-only effect, or effect the other way; inactive = no such curve, though single readings can be large or run the other way. Square brackets hold non-standard residues; d marks the D form. Peptide text beside a SMILES is read from it. * marks the point of attachment. ξ: configuration not given here. ξF = NC(Cc1ccccc1)C(=O)O; Cbz = O=C(OCc1ccccc1)*

experiment: Confirmation screen for delayed death inhibitors of the malarial parasite plastid, 48 hour incubation; also: nearly all actives have a fitted effect of over 65% in size; conditions: P. falciparum-infected erythrocytes, luciferase growth; series mostly up to 28.7 µM; activity change, negative = inhibition: at the top concentration
Method in brief: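 Single-generation (48 h, 37 C) exposure of integrated firefly luciferase-reporter P. falciparum in red cells, 0.1% parasitemia at 2% hematocrit, Albumax-supplemented RPMI. Falling luciferase signal marks parasite growth inhibition.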
% is scaled to controls: 0 for no effect and ±100 for the full control effect; potency is read from the fitted curve at half-maximal effect.

| Structure (SMILES) | Potency | activity change, negative = inhibition [%] |
| --- | --- | --- |
| O=C(NCc1ccccc1)C(c1cccnc1)N(C(=O)c1ccccn1)c1ccccc1F (stereo not drawn) |  | -19.9 |
| Cc1ccc(S(=O)(=O)N(C)C)cc1NC(=O)c1cncc(Br)c1 | 8.91 µM (active) |  |
| Cc1ccc(-c2nc(CSc3nc4ccccc4c(=O)n3CCO)cs2)cc1 |  | -13.4 |
| CC1(C)CC(=O)C=C(NC2=CC3OC(c4ccccc4)OCC3OC2=O)C1 (stereo not drawn) |  | 6.44 |
| CC(C)NC(=S)N/N=C/c1sc(N2CCCCC2)nc1-c1cccs1 | 6.31 µM (active) |  |
| COc1ccc(Cn2c(-c3ccccc3)nc3c(c(=O)c4ccccc4n3C)c2=O)cc1 | 11.2 µM (active) |  |
| C/C(=N\NC(=O)c1ccc(Cl)c(Cl)c1)c1ccc(Br)s1 | 3.55 µM (active) |  |
| Cc1ccccc1NC1=NCC(c2ccc([N+](=O)[O-])cc2)S1 (stereo not drawn) | 11.2 µM (active) |  |
| Cc1ccc(OCC(=O)NNc2c3ccccc3nc3ccccc23)cc1 | 10 µM (active) |  |
| O=C(CCc1ccccc1)NNC(=O)c1ccccn1 | 7.94 µM (active) |  |
| N#C/C(=C\C=C\c1ccccc1[N+](=O)[O-])C(=O)NC1CCCCC1 | 4.47 µM (active) |  |
| O=C(COc1cccc2ccccc12)Nc1ccc(Cl)cc1C(=O)O |  | -10 |
| CCOc1ccccc1CNC(=O)CN1C(=O)CSc2ccc(S(=O)(=O)N3CCOCC3)cc21 | 10 µM (active) |  |
| O=C(Nc1ccccc1O)c1ccc([N+](=O)[O-])cc1 | 15.8 µM (active) |  |
| Cn1c(=O)oc2cc(S(=O)(=O)NCCC(=O)NCc3ccc(F)cc3)ccc21 | 15.8 µM (active) |  |
| C/C(CC(=O)NC1CCCCC1)=N\NC(=O)COc1ccc(C)cc1Br |  | -22.2 |
| COc1ccc(N(C)S(=O)(=O)c2cccc(C(=O)NCc3ccc(C)cc3)c2)cc1 | 12.6 µM (active) |  |
| CCN(CC)S(=O)(=O)c1ccc(N2CCOCC2)c(NC(=O)C2CSC3(C)CCC(=O)N23)c1 (stereo not drawn) | 14.1 µM (active) |  |
| CC(C)Oc1ccccc1-c1cc(C(=O)N/N=C/c2cccnc2)c2ccccc2n1 | 11.2 µM (active) |  |
| CCCCCCn1ccc(=N)cc1 | 7.08 µM (active) |  |
| Clc1ccc2nc(-c3ccccn3)c(Nc3ccc4c(c3)OCO4)n2c1 | 11.2 µM (active) |  |
| CCOc1c(Cl)cc(C(=O)Nc2ccccc2C(=O)O)cc1Cl |  | -9.43 |
| CCn1c2ccccc2c2cc(/C=N/n3cn[nH]c3=S)ccc21 | 12.6 µM (active) |  |
| COc1ccc(/C=C2\CN(Cc3ccccc3)C/C(=C\c3ccc(OC)c(O)c3)C2=O)cc1O | 0.891 µM (active) |  |

| Structure (SMILES) | Potency | activity change, negative = inhibition [%] |
| --- | --- | --- |
| CCOC(=O)CNC(=O)C(Cc1ccccc1)NC(=O)OCc1ccccc1 (stereo not drawn) (Cbz-[ξF]-Gly-OEt) |  | -0.99 |
| CC(=O)/C(C#N)=C1\NC(=O)C(Cc2ccc(F)cc2)S1 (stereo not drawn) | 10 µM (active) |  |
| O=C(NCCCn1ccnc1)C(=O)NCC1OCCN1S(=O)(=O)c1ccc(F)cc1 (stereo not drawn) |  | -13.4 |
| Cc1cccc(Nc2nc3c(S(=O)(=O)c4ccccc4)nnn3c3ccccc23)c1C | 4.47 µM (active) |  |
| O=C(O)c1nn(CCSc2ccccc2F)c(=O)c2ccccc12 |  | -22.8 |
| O=C(COc1ccccc1Cl)NC(=S)N1CCc2ccccc21 | 12.6 µM (active) |  |
| C=CCn1cccc(/C=C/C(=O)c2ccc(C(C)(C)C)cc2)c1=S | 1.26 µM (active) |  |
| COC(=O)c1c(-n2c(C)cc(C=O)c2C)sc2c1CCCC2 | 14.1 µM (active) |  |
| C=CCN(CC=C)C(=O)C1CCN(S(=O)(=O)c2ccc(N3CCCC3=O)cc2)CC1 | 14.1 µM (active) |  |
| CC(=O)O[C@@]12CO[C@@H]1C[C@H](O)[C@@]1(C)C(=O)[C@H](O)C3=C(C)[C@@H](OC(=O)C(O)[C@@H](NC(=O)OC(C)(C)C)c4ccccc4)C[C@@](O)([C@@H](OC(=O)c4ccccc4)[C@H]21)C3(C)C (stereo partly drawn) | 0.141 µM (active) |  |
| Cn1cc([N+](=O)[O-])c(C(=O)Nc2ccc(C3CCCCC3)cc2)n1 |  | -26.5 |
| CN(C)S(=O)(=O)c1cc(NC(=O)c2cc(=O)c3ccccc3o2)ccc1Cl | 11.2 µM (active) |  |
| NC(=O)COc1ccc(NC(=O)CC23CC4CC(CC(C4)C2)C3)cc1 | 11.2 µM (active) |  |
| COc1ccc(/C=N/NC(=O)c2cc(-c3ccccc3)nc3ccccc23)cc1O |  | -17.6 |
| COc1ccc(CN2CCC(Oc3ccc(C(=O)NCc4ccccn4)cc3)CC2)c(F)c1 | 12.6 µM (active) |  |
| C=CCN1C(=O)[C@@H]2Cc3c([nH]c4ccccc34)C(c3ccc(O)cc3)N2C1=S (stereo partly drawn) | 12.6 µM (active) |  |
| CN1C[C@@H]2C[C@H]1CN2c1cc2c(cc1F)c(=O)c(C(=O)O)cn2C1CC1 | 3.55 µM (active) |  |
| CCOc1ccc2c(c1)OC(c1ccccc1)(C(F)(F)F)NC2=O (stereo not drawn) | 2 µM (active) |  |
| CC(C)N1C/C(=C/c2ccsc2)C(=O)/C(=C/c2ccsc2)C1 | 5.01 µM (active) |  |
| O=C(NC12CC3CC(CC(C3)C1)C2)c1ccc([N+](=O)[O-])o1 | 6.31 µM (active) |  |
| COc1ccccc1CN1CCCC(CN(CCN(C)C)C(=O)c2ccc(C)cc2)C1 (stereo not drawn) | 15.8 µM (active) |  |
| CCCc1nnc(NC(=O)c2nc(S(=O)(=O)Cc3cccc(C)c3)ncc2Cl)s1 |  | -23.9 |
| CCCOc1cc(NCc2ccccc2)c2ncn(C(C)C)c2c1 | 5.01 µM (active) |  |
| CC#CC#Cc1cccc(=O)o1 | 8.91 µM (active) |  |

| Structure (SMILES) | Potency | activity change, negative = inhibition [%] |
| --- | --- | --- |
| O=C(c1ccc(Br)cc1)C(CN1CCOCC1)c1ccccc1 (stereo not drawn) | 7.08 µM (active) |  |
| Cc1cc(C)c(OCC(O)CNC(C)(C)C)c(C)c1 (stereo not drawn) | 11.2 µM (active) |  |
| Cc1ccc(NC(=O)c2ccc(Nc3c([N+](=O)[O-])cc([N+](=O)[O-])cc3[N+](=O)[O-])cc2)cc1 | 3.16 µM (active) |  |
| Cc1[nH]c2ccccc2c(=O)c1C(=O)/C=C/c1ccccc1 | 6.31 µM (active) |  |
| COc1ccc([N+](=O)[O-])c(S(=O)(=O)c2ccc(Cl)cc2)n1 |  | -12.9 |
| O=C1c2ccccc2C(=Nc2ccccc2)C1c1cccc(Br)c1 (stereo not drawn) | 3.98 µM (active) |  |
| CCCSc1nc2c(cnn2-c2ccccc2)c(=O)[nH]1 |  | 13.4 |
| C(=C\c1nc(N2CCCCCC2)c2ccccc2n1)/c1ccccc1 | 6.31 µM (active) |  |
| COc1ccc(Cl)cc1/C=C/c1ccc2cccc(O)c2n1 | 6.31 µM (active) |  |
| O=C(NC1CCCC1)C(c1ccncc1)N(Cc1ccco1)C(=O)c1ccc(-c2ccccc2)[nH]1 (stereo not drawn) | 11.2 µM (active) |  |
| Cc1ccc(Oc2nc3ccccn3c(=O)c2/C=C(\C#N)C(=O)NC2CCS(=O)(=O)C2)c(C)c1 (stereo not drawn) | 12.6 µM (active) |  |
| CC(CN1CCC(n2nccc2NC(=O)c2ccccc2Cl)CC1)c1ccccc1 (stereo not drawn) | 15.8 µM (active) |  |
| CCN1C(=O)[C@@H]2Cc3c([nH]c4ccccc34)C(c3ccc(OC)cc3)N2C1=S (stereo partly drawn) | 15.8 µM (active) |  |
| COc1cc(OC)c(OC)cc1CN1CCN(C(=O)c2cccc3ccccc23)CC1 | 12.6 µM (active) |  |
| CCOCCCNC(=S)N1CCN(c2nc(-c3ccccc3)cs2)CC1 | 11.2 µM (active) |  |
| CCC(=O)Nc1cccc(C(=O)/C=C/c2cc(Br)ccc2OC)c1 | 10 µM (active) |  |
| CCc1nn2c(=O)cc(COc3ccc(NC(=O)c4ccco4)cc3)nc2s1 |  | -43.4 |
| CSc1ccccc1OCc1cc(C(=O)NCCCn2nc(C)cc2C)no1 | 15.8 µM (active) |  |
| CN1CCN(c2ccccc2NC(=O)c2cccc(OCc3ccccc3)c2)CC1 | 7.94 µM (active) |  |
| O=c1oc2ccccc2c(O)c1CN1CCCCC1 |  | 18.3 |
| Cc1[nH]c(=O)[nH]c(=O)c1S(=O)(=O)N1CCCC(C(=O)N2CCN(c3cccc(C(F)(F)F)c3)CC2)C1 (stereo not drawn) | 12.6 µM (active) |  |
| Cc1cc(C)c(/C=C(\C#N)C(N)=S)c(C)c1 |  | -25.2 |
| O=C(CSc1c2c(nc3ccccc13)CCCC2)NCc1ccco1 |  | -14.6 |
| COc1cnc(-c2ccccn2)nc1Oc1ccc(C(C)(C)C)cc1 | 4.47 µM (active) |  |

| Structure (SMILES) | Potency | activity change, negative = inhibition [%] |
| --- | --- | --- |
| COc1ccccc1NC(=O)c1ccc2nc(-c3ccccc3)c(-c3ccccc3)nc2c1 |  | 1.49 |
| N#Cc1ccccc1S(=O)(=O)N1CCC(C(=O)NCc2ccccc2CN2CCCC2)CC1 | 12.6 µM (active) |  |
| CC(C)c1ccc(/C=C/C(=O)NC(=S)NN2CCOCC2)cc1 |  | -43.1 |
| CCOc1ccc(N(C)C(=O)CCc2nnc3ccc(N4CCCCC4)nn23)cc1 | 11.2 µM (active) |  |
| CCS(=O)(=O)N1Cc2ccccc2CC1C(=O)Nc1cccc(OC)c1 (stereo not drawn) |  | -17.3 |
| C=CCNC(=O)c1onc(CSc2ccccc2CC)c1C(=O)O |  | -13.2 |
| O=C(O)c1ccc(/C=N/NC(=O)c2ccc3c(c2)OCCO3)cc1 |  | -8.6 |
| Cc1nn(C(C)C(=O)NCCCc2ccccc2)c(=O)c2nn(-c3ccccc3)c(C)c12 (stereo not drawn) | 12.6 µM (active) |  |
| CCNc1nc(NCC)n2c(SCC(=O)Nc3ccccc3F)nnc2n1 | 12.6 µM (active) |  |
| COc1ccc(C(C)=O)cc1CSc1nc2ccccc2c(=O)n1-c1ccccc1C | 7.08 µM (active) |  |
| COc1ccccc1CCNC(=O)CCn1nc(C)c2c(C)n(-c3ccccc3)nc2c1=O | 14.1 µM (active) |  |
| COc1ccc(S(=O)(=O)N2CCC(C(=O)Nc3ccccc3N3CCCCC3)CC2)cc1OC | 11.2 µM (active) |  |
| Nc1cccc2c1C(=O)N(C(=O)/C=C/c1ccc(F)cc1)C2=O |  | -27.2 |
| COc1ccc2cc3[n+](cc2c1OC)CCc1cc2c(cc1-3)OCO2 | 1.12 µM (active) |  |
| COc1cccc(NC(=O)c2oc3ccccc3c2NC(=O)C2CC2)c1 | 15.8 µM (active) |  |
| Cc1cc(C)cc(NC(=O)c2ccc(CN3CCc4ccccc4C3)cc2)c1 | 14.1 µM (active) |  |
| COc1ccc(N2CCc3c(C)nc4c(OC)cc(OC)cc4c32)c(OC)c1 | 11.2 µM (active) |  |
| O=C(Cn1c(=O)sc2ccccc21)Nc1nc2c(s1)CCCC2 |  | 10 |
| CO[C@@H]1[C@@H](OC2OC(C)C(OC3CC(C)(O)C(OC(=O)CC(C)C)C(C)O3)C(N(C)C)C2O)[C@@H](CC=O)C[C@@H](C)C(=O)/C=C\C2O[C@H]2C[C@@H](C)OC(=O)C[C@H]1OC(C)=O (stereo partly drawn) | 7.08 µM (active) |  |
| CCN1C(=O)[C@@H]2[C@@H](c3ccc(SC4CCCCC4)c(OC)c3)N3CCC[C@@]3(C(=O)OC)[C@@H]2C1=O | 5.01 µM (active) |  |
| O=C(C1=C[C@@H](c2csc3ccccc23)C[C@@H](OCCCCO)O1)N1CCN(Cc2ccc3c(c2)OCO3)CC1 | 10 µM (active) |  |
